For 8 compounds, growth results are on record in PubChem BioAssay (NCI).

Among the test systems are EKVX NSCLC; SN12C renal; UO-31 renal; TK-10 renal; ACHN renal; CAKI-1 renal; A498 renal; CCRF-CEM leukemia; MOLT-4 leukemia; SR leukemia; RPMI-8226 leukemia; OVCAR-8 ovarian; OVCAR-5 ovarian; OVCAR-4 ovarian; SK-OV-3 ovarian; IGROV1 ovarian; OVCAR-3 ovarian; HS 578T breast; NCI/ADR-RES ovarian; T-47D breast.
Assay in all cases: NCI-60 one-dose screen, 48 h (100 = growth as untreated, 0 = no growth, -100 = all killed)
Conditions in all cases: 10 µM unless noted

Compounds without any hit were thinned out: in the full panel of roughly 83,000, 20% have a hit.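 Single-dose data. Exposure time 48 hours. Values below 10 considered active.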 Values without a mark were called inactive. Activity calls are given as the source filed them.

`Nc1c(C(=O)Nc2ccc(Cl)cc2)sc2nc(-c3cnccn3)cc(-c3cccs3)c12`: the growth was 71.7% with EKVX NSCLC; 66.6% in the experiment on SN12C renal; 67.7% in the experiment on UO-31 renal; 118% in the experiment with TK-10 renal; 17% with ACHN renal; -6.36% (active) with CAKI-1 renal. The growth was 82.3% in the experiment with A498 renal; 88.6% in the experiment on CCRF-CEM leukemia; 70.1% in the experiment with MOLT-4 leukemia; 40.7% with SR leukemia; 85.1% in the experiment on RPMI-8226 leukemia; 48.1% in the experiment on OVCAR-8 ovarian. The growth with OVCAR-5 ovarian was 66.2%; in the experiment on OVCAR-4 ovarian, 61.3%; in the experiment with SK-OV-3 ovarian, 74.1%; with IGROV1 ovarian it was 74.2%; in the experiment with OVCAR-3 ovarian, 62.7%; with HS 578T breast, 47.1%. Further, the results for the growth in the experiment with NCI/ADR-RES ovarian and with T-47D breast were 68.3% and 96.7%, respectively.

Regarding `C/C(=C(/c1ccc(Cl)cc1)c1ccc(OCCN)cc1)c1ccc(C)cc1`, the growth with EKVX NSCLC was 98.8%; with SN12C renal it was 95.7%; in the experiment on UO-31 renal it was 83.2%; in the experiment on TK-10 renal it was 116%; in the experiment on ACHN renal, 96.6%; with CAKI-1 renal, 86.6%. Also, the growth is 97.4% with A498 renal; 98.9% with CCRF-CEM leukemia; 96.4% with MOLT-4 leukemia; 88.6% in the experiment on SR leukemia; 96.5% with RPMI-8226 leukemia; 100% in the experiment with OVCAR-8 ovarian. In addition, the growth is 101% in the experiment on OVCAR-5 ovarian; 97% with OVCAR-4 ovarian; 120% in the experiment with SK-OV-3 ovarian; 100% in the experiment with IGROV1 ovarian; 105% in the experiment with OVCAR-3 ovarian; 96.7% with HS 578T breast. In addition, the growth is 111% with NCI/ADR-RES ovarian and 96.8% with T-47D breast.

In the case of `O=C(CSc1nccc(=O)[nH]1)Nc1ccc(-c2nc3ccccc3[nH]2)cc1`, the growth is 111% in the experiment on EKVX NSCLC; 103% in the experiment with SN12C renal; 108% in the experiment on UO-31 renal; 116% in the experiment on TK-10 renal; 101% in the experiment on ACHN renal; 112% in the experiment with CAKI-1 renal. Moreover, the growth was 116% in the experiment with A498 renal; 101% in the experiment with CCRF-CEM leukemia; 111% in the experiment on MOLT-4 leukemia; 117% in the experiment on SR leukemia; 109% in the experiment with RPMI-8226 leukemia; 103% in the experiment with OVCAR-8 ovarian. Moreover, the growth in the experiment on OVCAR-5 ovarian is 109%; with OVCAR-4 ovarian, 112%; with SK-OV-3 ovarian, 103%; in the experiment on IGROV1 ovarian, 102%; with OVCAR-3 ovarian it was 123%; with HS 578T breast, 119%. The results for the growth in the experiment with NCI/ADR-RES ovarian and with T-47D breast were 111% and 106%, respectively.

Turning to `CCN1C(=S)N(c2ccccc2)C2NC(=O)N(/N=C/C=C/c3ccccc3OC)C21` (stereo not drawn), the growth in the experiment on EKVX NSCLC is 89.7%; with SN12C renal, 87.5%; in the experiment on UO-31 renal, 90.4%; with TK-10 renal, 105%; with ACHN renal it was 80.1%; with CAKI-1 renal, 72.6%. Also, the growth in the experiment on A498 renal is 95%; with CCRF-CEM leukemia, 92.3%; in the experiment on MOLT-4 leukemia, 101%; in the experiment with SR leukemia, 40.9%; with RPMI-8226 leukemia, 92.6%; in the experiment on OVCAR-8 ovarian it was 73.1%. Moreover, the growth in the experiment on OVCAR-5 ovarian is 97.7%; in the experiment with OVCAR-4 ovarian, 81.1%; in the experiment with SK-OV-3 ovarian it was 115%; in the experiment with IGROV1 ovarian, 92.1%; in the experiment with HS 578T breast, 78.7%; in the experiment on NCI/ADR-RES ovarian it was 99.4%. In addition, in the experiment with T-47D breast, the growth is 93.3%.

As for `CCCC(=O)NC(c1ccc2c(c1)OC(F)(F)O2)c1cc(C)c2cccnc2c1O` (stereo not drawn), the growth in the experiment with EKVX NSCLC was 23.1%; with SN12C renal, 19.4%; with UO-31 renal, 6.46% (active); with TK-10 renal, 54.8%; in the experiment on ACHN renal, 6.71% (active); with CAKI-1 renal, 12.8%. Further, the growth is 6.01% (active) with A498 renal; 9.16% (active) in the experiment with CCRF-CEM leukemia; 15.3% in the experiment with MOLT-4 leukemia; 13% in the experiment on SR leukemia; 29.1% in the experiment on RPMI-8226 leukemia; 14.3% in the experiment with OVCAR-8 ovarian. For the same compound, the growth was 42% with OVCAR-5 ovarian; 33.7% with OVCAR-4 ovarian; 9.65% (active) with SK-OV-3 ovarian; 12.7% with IGROV1 ovarian; 24.8% in the experiment on OVCAR-3 ovarian; 38.5% in the experiment on HS 578T breast. Further, the growth in the experiment with NCI/ADR-RES ovarian is 18.8%; in the experiment on T-47D breast it was 23.9%.

Take `O=C1c2c(c3c4cccnc4[nH]c3c3ccc4ccccc4c23)C(=O)N1CCO`: the growth with EKVX NSCLC is 108%; in the experiment on SN12C renal it was 84.4%; in the experiment on UO-31 renal it was 56.1%; in the experiment with TK-10 renal, 127%; with ACHN renal, 48.3%; with CAKI-1 renal, 42.6%. For the same compound, the growth in the experiment with A498 renal was 57%; in the experiment on CCRF-CEM leukemia it was 42.8%; in the experiment with MOLT-4 leukemia, 31.7%; with SR leukemia, 9.85% (active); with RPMI-8226 leukemia, 72.7%; with OVCAR-8 ovarian, 78%. Besides, the growth is 121% in the experiment on OVCAR-5 ovarian; 105% in the experiment with OVCAR-4 ovarian; 84.8% with SK-OV-3 ovarian; 67.7% with IGROV1 ovarian; 121% in the experiment on HS 578T breast; 87.2% in the experiment on NCI/ADR-RES ovarian. Besides, in the experiment on T-47D breast, the growth was 37.2%.

With `Cc1ccc(-c2nc(C(Cl)Cl)nc3cc(-c4ccccc4)nn23)cc1`, the growth in the experiment on EKVX NSCLC is -0.218% (active); in the experiment on SN12C renal, 51.4%; in the experiment with UO-31 renal, 45.3%; with TK-10 renal it was 23.7%; with ACHN renal it was -59.8% (active); with CAKI-1 renal it was -22.9% (active). For the same compound, the growth with A498 renal was -31.3% (active); in the experiment on CCRF-CEM leukemia, 37.8%; in the experiment on MOLT-4 leukemia, 10.4%; in the experiment with SR leukemia, 1.15% (active); with RPMI-8226 leukemia it was 6.1% (active); in the experiment on OVCAR-8 ovarian it was 10.3%. The growth in the experiment on OVCAR-5 ovarian was -8.77% (active); with OVCAR-4 ovarian it was -24% (active); in the experiment with SK-OV-3 ovarian, -32.4% (active); with IGROV1 ovarian, 29.3%; with OVCAR-3 ovarian, -42.7% (active); in the experiment on HS 578T breast, 1.87% (active). The figures for the growth with NCI/ADR-RES ovarian and in the experiment with T-47D breast were 13.5% and 51%, respectively.

For the compound `COc1cccc(N2CCN(c3ncnc4c3[nH]c3ccc(F)cc34)C[C@@H]2C)c1`, the growth in the experiment with EKVX NSCLC was -0.593% (active); in the experiment on SN12C renal, -28.2% (active); in the experiment with UO-31 renal, -98.8% (active); in the experiment with TK-10 renal it was -31.6% (active); with ACHN renal, -12.9% (active); in the experiment on CAKI-1 renal, -28.6% (active). Further, the growth was -23.1% (active) with A498 renal; -16.1% (active) with CCRF-CEM leukemia; -42% (active) in the experiment on MOLT-4 leukemia; -22.8% (active) with SR leukemia; -34.7% (active) in the experiment with RPMI-8226 leukemia; -96.7% (active) with OVCAR-8 ovarian. Besides, the growth with OVCAR-5 ovarian was 0.0989% (active); with OVCAR-4 ovarian, -56.5% (active); in the experiment with SK-OV-3 ovarian, -3.28% (active); in the experiment with IGROV1 ovarian it was -30.2% (active); with OVCAR-3 ovarian it was -7.65% (active); in the experiment on HS 578T breast it was -18.7% (active). The growth in the experiment on NCI/ADR-RES ovarian is 7.77% (active); in the experiment with T-47D breast, -52.6% (active).
